{"source": "PubChem BioAssay (NCI)", "note": "Compounds without any hit were thinned out: in the full panel of roughly 83,000, 20% have a hit.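 96-well plates, one dose, 48 hours. Percent growth reported; active if below 10.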 Activity calls are given as the source filed them."}
{"tested_on": "SK-MEL-2 melanoma", "experiment": "NCI-60 one-dose screen, 48 h (100 = growth as untreated, 0 = no growth, -100 = all killed)", "conditions": "10 µM"}
{"molecule": "CC1=CC(=O)c2ccccc2C1=O", "growth": "110% (inactive)"}
{"molecule": "CCOC(=O)C(O)C(O)C(=O)OCC", "note": "(stereo unspecified)", "growth": "103% (inactive)"}
{"molecule": "Oc1ccc(Cc2ccccc2)c2cccnc12", "growth": "12.1% (inactive)"}
{"molecule": "CC1CCCC(CC(N)=O)CC1", "note": "(stereo unspecified)", "growth": "109% (inactive)"}
{"molecule": "COc1cc(C(N)=O)cc(OC)c1OC", "growth": "114% (inactive)"}
{"molecule": "Cc1ccc(/C(C#N)=C/c2ccc3c(c2)OCO3)cc1", "growth": "43.3% (inactive)"}
{"molecule": "O=C(O)C(Cc1ccccc1)C(=O)O", "growth": "111% (inactive)"}
{"molecule": "O=C1N(C[P+](c2ccccc2)(c2ccccc2)c2ccccc2)CCCN1C[P+](c1ccccc1)(c1ccccc1)c1ccccc1", "growth": "122% (inactive)"}
{"molecule": "N/N=C(/Cc1ccccc1)NNC(N)=S", "growth": "104% (inactive)"}
{"molecule": "COc1ccc(C)cc1OC", "growth": "112% (inactive)"}
{"molecule": "O=[N+]([O-])c1cccc(N=Nc2ccc(O)cc2O)c1", "growth": "79.8% (inactive)"}
{"molecule": "CC1=NN(c2ccccc2)C(=O)/C1=C\\N1CC(=O)NC1=S", "growth": "108% (inactive)"}
{"molecule": "CC1(O)CCCCC1O", "note": "(stereo unspecified)", "growth": "91.8% (inactive)"}
{"molecule": "CC1(C)/C(=C\\CO)C2CCC1C2", "note": "(stereo unspecified)", "growth": "105% (inactive)"}
{"molecule": "CCCCCCCCCCCCCCCCC1CC(=O)OC1=O", "note": "(stereo unspecified)", "growth": "113% (inactive)"}
{"molecule": "S=c1nn[nH]c2ccccc12", "growth": "102% (inactive)"}
{"molecule": "NC(=O)NC(=O)c1ccc(Cl)cc1", "growth": "92.2% (inactive)"}
{"molecule": "CC1=C(/C=C/C(C)=C/C=C/C(C)=C/CO)C(C)(C)CCC1", "growth": "107% (inactive)"}
{"molecule": "Cn1cnc2nc(Cl)nc(Cl)c21", "growth": "-23.4% (active)"}
{"molecule": "CC1(C)N=C(N)N=C(N)N1c1ccc(Cl)cc1", "growth": "71% (inactive)"}
{"molecule": "O=C(/C=C\\c1ccc(O)cc1)c1ccccc1", "growth": "114% (inactive)"}
